Test results from PubChem BioAssay (NCI).
The panel holds about 79,000 compounds, 15% with a hit somewhere; the sample as a whole holds those more often. The source made the active and inactive calls. No stated cut-off is given here; in the data, active means growth inhibition above about 70%; inactive means the rest.

How the values were obtained:
[1] = NCI Yeast Anticancer Drug Screen. Data for the rad50 strain (AID 155);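 further: 0% = growth of vehicle-only cultures of the same strain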; conditions: S. cerevisiae rad50 strain growth inhibition; at 50.0 µM; hits give high values
Method in brief: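 Yeast carrying a defined DNA repair defect were exposed to test compounds, and growth was compared with vehicle-treated controls to give percent inhibition.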

[2] = NCI Yeast Anticancer Drug Screen. Data for the mec2-1 strain (AID 157); conditions: S. cerevisiae mec2-1 strain, at 50.0 µM, hits give high values
Method in brief: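 Strain: mec2-1 (DNA repair/cell cycle alteration). Compound exposure, then growth measured; inhibition expressed relative to vehicle.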

[3] = NCI Yeast Anticancer Drug Screen. Data for the sgs1 mgt1 strain (AID 161);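 further: 0% = growth of cultures given vehicle only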; conditions: S. cerevisiae sgs1 mgt1 strain, at 50.0 µM, hits give high values
Method in brief: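 Test agents were incubated with a DNA-repair-mutant yeast strain. Growth was then read and compared against vehicle-treated controls.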

[4] = NCI Yeast Anticancer Drug Screen. Data for the cln2 rad14 strain (AID 165);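 further: 0% = growth equal to vehicle treated cultures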; conditions: S. cerevisiae cln2 rad14 strain, at 50.0 µM, hits give high values
Method in brief: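 Compounds are applied to the cln2 rad14 yeast strain, and growth is then compared with that of vehicle-treated cultures to give inhibition.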

[5] = NCI Yeast Anticancer Drug Screen. Data for the bub3 strain (AID 167); conditions: S. cerevisiae bub3 mutant strain, at 50.0 µM, hits give high values
Method in brief: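 Compounds were applied to a genetically altered yeast strain carrying a cell-cycle control defect. Growth inhibition was scored against vehicle-treated controls.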

[6] = NCI Yeast Anticancer Drug Screen. Data for the mlh1 rad18 strain (AID 175); conditions: S. cerevisiae mlh1 rad18 strain growth inhibition; at 50.0 µM; hits give high values
Method in brief: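 Read-out is yeast growth inhibition, calculated against vehicle-only controls. The compound was applied to a strain engineered with DNA damage repair alterations.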

Measured: growth inhibition

COc1cccc(NC(=O)C(=O)C(C(=O)c2ccccc2F)C2OC(=O)c3ccccc32)c1 (stereo unspecified)
inactive: [1] 15.6% | [2] 0.95% | [3] 35.5% | [4] 18.9% | [5] 7.85% | [6] 3.85%

C/C=C(\C)CCC(C)(O)CC (stereo unspecified)
inactive: [1] 2.2% | [2] -15.6% | [3] 7.45% | [4] 3% | [5] -22.4% | [6] 14.1%

C[C@H]1C(=O)c2c(cc(O)c(C3OC(CO)C(O)C(O)C3O)c2O)OC1c1ccc(O)c(O)c1 (stereo partly specified)
inactive: [1] 2.65% | [2] -18.6% | [3] -16.8% | [4] 8.45% | [5] -0.25% | [6] 12.6%

CSc1nc(NC2OCC(O)C(O)C2O)c(Cl)c(=O)[nH]1 (stereo unspecified)
inactive: [1] -13.5% | [2] -2.1% | [3] 12.3% | [4] -4.15% | [5] 2.55% | [6] 0.75%

CC(=O)O.Cl.NC1C([O-])OC(CO)C(O)C1O.O=C1OC(C(O)CO)C([O-])=C1[OH2+].[Cu+2] (stereo unspecified)
inactive: [1] 21.3% | [2] 8.3% | [3] -9.6% | [4] 5.95% | [5] 5.05% | [6] 17.2%

CC1CC2=C(C1)C(C1(C)C(=O)CC3C(C1=O)C3(C)C)C(C)C2=O (stereo unspecified)
inactive: [1] 2.3% | [2] -24.6% | [3] 5.5% | [4] 3.3% | [5] 4.6% | [6] -44.6%

O=C(O)CCc1nc2ccccc2[nH]1
inactive: [1] -9.3% | [2] -4.9% | [3] -23.8% | [4] 39.1% | [5] -43.9% | [6] -1%

CC1(C)OC(=O)N=C1c1ccc(Br)cc1
inactive: [1] 1.4% | [2] -25.6% | [3] -21.1% | [4] 21.8% | [5] -22% | [6] 15.3%

CCOC(=O)C(CCC(c1ccc(OC)cc1)c1ccc(OC)cc1)C(=O)OCC
inactive: [1] 29.7% | [2] -8.15% | [3] 10.2% | [4] 2.05% | [5] 27.6% | [6] -18.2%

Cc1cc2nc(N)n[n+]([O-])c2cc1C
inactive: [1] 8.4% | [2] 7.35% | [3] 2% | [4] -6.25% | [5] 1% | [6] -24.9%

CC(=O)OCC1OC(n2nc(C#N)c(C#N)n2)C(OC(C)=O)C1OC(C)=O (stereo unspecified)
inactive: [1] 37.9% | [2] -3% | [3] 3.15% | [4] 8.05% | [5] -5.85% | [6] 1.15%

COCCCOC(=O)COc1ccccc1
inactive: [1] -11.3% | [2] -45.5% | [3] -8.65% | [4] -12.8% | [5] 11.9% | [6] -13.5%

O=C1C(NCCc2ccc(O)c(O)c2)=CC(=O)c2ncccc21
inactive: [1] 35.5% | [2] 34.6% | [3] 32.1% | [4] 24.1% | [5] 6.3% | [6] -5.35%

O=C(CCN1C(=O)c2ccccc2C1=O)c1cnc(N2C(=O)c3ccccc3C2=O)[nH]1
inactive: [1] 15.6% | [2] -4.45% | [3] 11.4% | [4] -22.4% | [5] 18.9% | [6] 2.5%

CC(C)(C)NC(=S)N/N=C/c1ccccn1
active: [1] 77.2% | [2] 85.2% | [3] 90.5% | [4] 88.3% | [5] 89.7% | [6] 89.7%

O=S=C(c1ccccc1)N1CCc2ccccc21
inactive: [1] 22.4% | [2] 3.75% | [3] 12.1% | [4] 7.15% | [5] 18.4% | [6] 22.7%

O=C(NCc1ccccn1)c1ccccc1
inactive: [1] 17.5% | [2] 15.8% | [3] -4.45% | [4] -18.9% | [5] 17.1% | [6] 6.8%

O=C(O)c1ccc(C(=O)c2ccc(C(=O)c3ccc(C(=O)O)cc3)cc2)cc1
inactive: [1] -9.1% | [2] -18.4% | [3] 3.65% | [4] -52% | [5] -13% | [6] -14.8%

NCCc1ccc(O)c(O)c1
inactive: [1] -4.4% | [2] -4.2% | [3] -1.55% | [4] 4.25% | [5] -1.45% | [6] 1.85%

O/N=C1/CC2CCCCC2CC1(O)c1ccccc1 (stereo unspecified)
inactive: [1] 17.3% | [2] 19.1% | [3] 17.6% | [4] 18.4% | [5] -3.55% | [6] 30.4%

CN1CCCCCC1
inactive: [1] -8.05% | [2] -8.45% | [3] 5.95% | [4] -4.95% | [5] -10.9% | [6] -0.85%

CCCCS/C=C\SCCCC
inactive: [1] 2.85% | [2] 7.55% | [3] -8.5% | [4] -26.4% | [5] 6.7% | [6] -1.65%

CCOC(=O)Nc1nn(-c2ccc3ccccc3n2)c(=O)[nH]1
inactive: [1] 15.7% | [2] 1.65% | [3] 10.7% | [4] 11.9% | [5] 7.75% | [6] 13.7%

Cc1ccc(OCC2OC(n3cnc4c(Cl)nc(N)nc43)CC2Oc2ccc(C)cc2)cc1 (stereo unspecified)
inactive: [1] 2.3% | [2] -11% | [3] 13.4% | [4] 14.6% | [5] 2.4% | [6] -13.2%

COC(=O)c1cccc(C)c1C(=O)c1ccc(C)cc1C
inactive: [1] 9.65% | [2] 26.6% | [3] 53.1% | [4] -22.5% | [5] 57.8% | [6] 57.2%

O=C(/C=C/c1ccc(O)c(O)c1)c1ccc(O)c(O)c1O
inactive: [1] 14.3% | [2] -5.15% | [3] 4.45% | [4] -57.9% | [5] 8.55% | [6] 19.5%

COc1ccc(/C=C(\CC(=O)c2ccc(Cl)cc2)C(=O)O)cc1
inactive: [1] -21.5% | [2] -8.85% | [3] 6.6% | [4] -30.6% | [5] 1% | [6] -5.8%

COc1cc2c(cc1C/C=C/c1ccccc1)OCO2
inactive: [1] -11.4% | [2] -15.9% | [3] -0.9% | [4] -9.5% | [5] 17.1% | [6] -6.4%

Cc1c(F)cccc1NC(=O)OC(C)C
inactive: [1] 18.2% | [2] -5.15% | [3] -0.7% | [4] -50.8% | [5] 12.8% | [6] 5.1%

COc1ccc(C(=O)c2ccccc2)c(O)c1OC
inactive: [1] -12.9% | [2] -5.95% | [3] -2.35% | [4] -0.75% | [5] 45.8% | [6] 10.3%

Cc1cccc(NC(=O)/C(=N\NC(C)(C)C)C2NC(=S)NC2=O)c1C (stereo unspecified)
inactive: [1] -2.25% | [2] -29.8% | [3] -38.5% | [4] -6.6% | [5] -16.4% | [6] -39.1%

CCOc1ccc(/C=C2N=C(/C=C/c3ccccc3)OC\2=O)cc1
inactive: [1] 19% | [2] 14.8% | [3] 19.1% | [4] 16.6% | [5] 3.2% | [6] 3.75%

Cc1ccc(S(=O)(=O)OCCN2C(=O)CCC2=O)cc1
inactive: [1] 12.8% | [2] 8.8% | [3] 4.65% | [4] 9.5% | [5] -0.95% | [6] 15.8%

COc1cc2c(c(OC)c1OC)-c1ccc(SC)c(=O)cc1[C@@H](NC(=O)C(F)(F)F)CC2
inactive: [1] 11.1% | [2] -53.7% | [3] -18.1% | [4] -13.8% | [5] -12.7% | [6] -4.75%

O=C1NC(CN2CCC(O)CC2)C(=O)NC1CN1CCC(O)CC1 (stereo unspecified)
inactive: [1] 0.6% | [2] 7.7% | [3] -10.2% | [4] 2.4% | [5] -1.05% | [6] -0.35%

O=C(O)C(C(=O)O)C(O)c1c2ccccc2cc2ccccc12 (stereo unspecified)
inactive: [1] -10.3% | [2] 16% | [3] -4.35% | [4] -47.6% | [5] 0.6% | [6] -1.05%

Nc1nc(Cc2ccccc2)nc2[nH]ncc12
inactive: [1] 3.85% | [2] 6.3% | [3] 3.2% | [4] -18.5% | [5] -8.9% | [6] -1.6%

CC(C)=NN/C=N/S(=O)(=O)c1ccc(C)cc1
inactive: [1] 15.2% | [2] 6.05% | [3] 10.4% | [4] 25% | [5] 2.1% | [6] 4.65%

CCC(C)NC(=O)/C=C/C(=O)NC(C)CC (stereo unspecified)
inactive: [1] 5.4% | [2] -4.25% | [3] -5.75% | [4] -29.7% | [5] 4.95% | [6] 8.5%

CCCCCCCC(=O)N1CCCC(C)C1 (stereo unspecified)
inactive: [1] -7.8% | [2] -25.8% | [3] 9.3% | [4] -5.75% | [5] -35.3% | [6] -3.9%

O=c1c2ccccc2nc(-c2ccccc2)n1-c1cc(C(F)(F)F)cc(C(F)(F)F)c1
inactive: [1] -20.5% | [2] -23% | [3] 7.85% | [4] 10.8% | [5] 4% | [6] 5.95%
